Source: PubChem BioAssay (NCATS)
Records with an inconclusive call do not appear. The source made the active and inactive calls. Calls follow the shape of the dose curve; as a rule, active = well fitted curve in the direction sought with a large enough effect; inconclusive = small, poorly fitted or top-dose-only effect, or another doubt; inactive = no such curve, though single readings can be large; an effect the other way counts as inactive or inconclusive.

Assays:
[1] = qHTS of pediatric cancer cell lines to identify multiple opportunities for drug repurposing: Primary screen for NB1643 cells (AID 1347099); also: nearly all actives have a fitted effect of over 50% in size;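 as to activity change, negative = cytotoxic: plate controls were DMSO neutral control for no effect and bortezomib positive control for full effect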
Summary of the method: (§1)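 Readout: CellTiter-Glo luminescence, 48 h treatment. Controls DMSO (neutral) and bortezomib 2.3 µM final (positive). Potency and efficacy taken from primary-screen concentration-response curves.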

[2] = qHTS of pediatric cancer cell lines to identify multiple opportunities for drug repurposing: Primary screen for LAN-5 cells (AID 1347100);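 as to activity change, negative = cytotoxic: plate controls were DMSO neutral control for no effect and bortezomib positive control for full effect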
Summary of the method: (§2)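 Cells (500-1,000/well) in growth media were settled 5 h at 37 degrees C, then given compounds for 48 h. Viability was read as CellTiter-Glo luminescence. Primary runs used MIPE at 11 points (0.78 nM-46 µM) and NPC at 8 points (0.59 nM-46 µM); follow-ups used 11 points.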

[3] = qHTS of pediatric cancer cell lines to identify multiple opportunities for drug repurposing: Primary screen for BT-12 cells (AID 1347101); also: nearly all actives have a fitted effect of over 25% in size;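 as to activity change, negative = cytotoxic: plate controls were DMSO for no effect and bortezomib positive control for full effect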
Summary of the method: (§3)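 Cells (500-1,000/well) rested 5 h, then received compounds for 48 h; metabolically active cells were measured by CellTiter-Glo luminescence. Final concentrations spanned up to 46 µM (MIPE, 11-point) or 0.59 nM-46 µM (NPC, 8-point) in primary screens, 11-point in follow-ups.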

[4] = qHTS of pediatric cancer cell lines to identify multiple opportunities for drug repurposing: Primary screen for Rh18 cells (AID 1347102); also: nearly all actives have a fitted effect of over 65% in size; as to activity change, negative = cytotoxic: % is scaled to controls: 0 for no effect and ±100 for the full control effect
Summary of the method: as §2

[5] = qHTS of pediatric cancer cell lines to identify multiple opportunities for drug repurposing: Primary screen for OHS-50 cells (AID 1347103); also: nearly all actives have a fitted effect of over 40% in size;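 as to activity change, negative = cytotoxic: plate controls were DMSO neutral control for no effect and bortezomib positive control for full effect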
Summary of the method: as §3

[6] = qHTS of pediatric cancer cell lines to identify multiple opportunities for drug repurposing: Primary screen for RD cells (AID 1347104); also: nearly all actives have a fitted effect of over 55% in size;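 as to activity change, negative = cytotoxic: plate controls were DMSO for no effect and bortezomib for full effect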
Summary of the method: as §1

[7] = qHTS of pediatric cancer cell lines to identify multiple opportunities for drug repurposing: Primary screen for control Hh wild type fibroblast cells (AID 1347106); also: nearly all actives have a fitted effect of over 55% in size;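 as to activity change, negative = cytotoxic: series mostly up to about 46 µM; % is scaled to controls: 0 for no effect and ±100 for the full control effect; a drop in luminescence marks cytotoxicity and a rise apparent proliferation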
Summary of the method: as §2

[8] = qHTS of pediatric cancer cell lines to identify multiple opportunities for drug repurposing: Primary screen for Rh30 cells (AID 1347107); also: nearly all actives have a fitted effect of over 75% in size; as to activity change, negative = cytotoxic: series mostly up to about 46 µM; % is scaled to controls: 0 for no effect and ±100 for the full control effect
Summary of the method: as §2

[9] = qHTS of pediatric cancer cell lines to identify multiple opportunities for drug repurposing: Primary screen for Rh41 cells (AID 1347108); also: nearly all actives have a fitted effect of over 70% in size;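 as to activity change, negative = cytotoxic: series mostly up to about 46 µM; luminescence drop marks cytotoxic hits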
Summary of the method: as §1

[10] = qHTS of pediatric cancer cell lines to identify multiple opportunities for drug repurposing: Primary screen for MG 63 (6-TG R) cells (AID 1347105); also: nearly all actives have a fitted effect of over 50% in size; as to activity change, negative = cytotoxic: % is scaled to controls: 0 for no effect and ±100 for the full control effect
Summary of the method: as §1
Potency is read from the fitted curve at half-maximal effect.

CCN1CCC(n2cc(CNc3cc(Cl)c4ncc(C#N)c(Nc5ccc(F)c(Cl)c5)c4c3)nn2)CC1
inactive: Potency [7]
active: Potency [1] 18.7 µM | Potency [2] 14.8 µM | Potency [3] 24.3 µM | Potency [4] 20.9 µM | Potency [5] 17.2 µM | Potency [6] 18.7 µM | Potency [8] 23.5 µM | Potency [9] 14.8 µM

COc1ccnc(CS(=O)c2nc3ccc(OC(F)F)cc3[nH]2)c1OC (stereo not drawn)
inactive: Potency [1] | Potency [2] | Potency [3] | Potency [4] | Potency [5] | Potency [6] | Potency [10] | Potency [7] | Potency [8] | Potency [9]

CS(=O)(=O)c1ccc(C2=C(c3ccccc3)C(=O)OC2)cc1
inactive: Potency [1] | Potency [2] | Potency [3] | Potency [4] | Potency [5] | Potency [6] | Potency [10] | Potency [7] | Potency [8] | Potency [9]

COc1ccc(-c2cc(=O)c3c(O)cc(O[C@@H]4O[C@H](CO[C@@H]5O[C@@H](C)[C@H](O)[C@@H](O)[C@@H]5O)[C@@H](O)[C@H](O)[C@@H]4O)cc3o2)cc1O
inactive: Potency [2] | Potency [3] | Potency [4] | Potency [5] | Potency [10] | Potency [7]
active: Potency [1] 16.6 µM

O=C1C(CCC(O)c2ccc(F)cc2)C(c2ccc(O)cc2)N1c1ccc(F)cc1 (stereo not drawn)
inactive: Potency [1] | Potency [2] | Potency [3] | Potency [4] | Potency [6] | Potency [10] | Potency [7] | Potency [8] | Potency [9]

C=C[C@@H]1CN2CCC1C[C@@H]2C(O)c1ccnc2ccc(OC)cc12 (stereo partly drawn)
inactive: Potency [1] | Potency [2] | Potency [3] | Potency [4] | Potency [5] | Potency [7] | Potency [8]

O=C(c1ccc(C(=O)N2CCC(N3CCCC3)CC2)c(Nc2ccccc2)c1)N1CCC(N2CCCC2)CC1
inactive: Potency [1] | Potency [2] | Potency [3] | Potency [5] | Potency [6] | Potency [10] | Potency [7]

CN[C@@H](C)[C@H]1[C@H](O)C[C@@]2(C)[C@@H]3CC[C@H]4C(C)(C)[C@@H](NC)CC[C@@]45C[C@@]35CC[C@]12C
inactive: Potency [1] | Potency [2] | Potency [3] | Potency [4] | Potency [10] | Potency [7] | Potency [8] | Potency [9]

NC(=O)c1ccc(N(C(N)=O)c2c(F)cccc2F)nc1-c1ccc(F)cc1F
inactive: Potency [1] | Potency [2] | Potency [3] | Potency [4] | Potency [6] | Potency [10] | Potency [7] | Potency [8]

CCCCN(CCCC)CC(O)c1cc(Cl)cc2c1-c1ccc(Cl)cc1C2=Cc1ccc(Cl)cc1 (stereo not drawn)
inactive: Potency [1] | Potency [2] | Potency [3] | Potency [4] | Potency [5] | Potency [10] | Potency [7] | Potency [8] | Potency [9]

Cn1cc(-c2ccc3nnc(Sc4ccc5ncccc5c4)n3n2)cn1
inactive: Potency [1] | Potency [2] | Potency [3] | Potency [4] | Potency [5] | Potency [7]

CO[C@H]1C=CO[C@@]2(C)Oc3c(C)c(O)c4c(O)c(c(C=NN5CCN(C)CC5)c(O)c4c3C2=O)NC(=O)C(C)=CC=C[C@H](C)[C@H](O)[C@@H](C)[C@@H](O)[C@@H](C)[C@H](OC(C)=O)[C@H]1C
inactive: activity change, negative = cytotoxic [1] 22.3% [at 9.22 µM] | activity change, negative = cytotoxic [2] -8.14% [at 9.22 µM] | activity change, negative = cytotoxic [3] 2.32% [at 11.5 µM] | activity change, negative = cytotoxic [4] -3.68% [at 9.22 µM] | activity change, negative = cytotoxic [5] -1.83% [at 11.5 µM] | activity change, negative = cytotoxic [7] -5.37% [at 9.22 µM] | activity change, negative = cytotoxic [8] -1.05% [at 9.22 µM] | activity change, negative = cytotoxic [9] -8.55% [at 9.22 µM]

Cc1ccc(C(=O)N(CCCN)[C@@H](c2oc3cc(Cl)ccc3c(=O)c2Cc2ccccc2)C(C)C)cc1
active: Potency [2] 0.001 µM | Potency [3] 0.001 µM | Potency [4] 26.4 µM | Potency [5] 0.001 µM
inactive: Potency [1] | Potency [10] | Potency [7] | Potency [8]

CCC=CC[C@H]1C(=O)CC[C@@H]1CC(=O)OC
inactive: Potency [1] | Potency [2] | Potency [3] | Potency [5] | Potency [6] | Potency [10] | Potency [7] | Potency [8] | Potency [9]

C[C@@]1(C(=O)Nc2ccc(F)nc2)CCCN1c1nc(Nc2cc(C3CC3)[nH]n2)c2cccn2n1
active: Potency [1] 0.0935 µM | Potency [2] 0.0264 µM | Potency [4] 16.6 µM | Potency [5] 0.968 µM | Potency [10] 11.8 µM | Potency [7] 20.9 µM | Potency [9] 0.0743 µM
inactive: Potency [3]

Fc1ccc(CNc2ncnc3ccc(F)cc23)cc1
active: Potency [3] 4.32 µM | Potency [5] 6.85 µM
inactive: Potency [1] | Potency [2] | Potency [4] | Potency [7]

CC[C@H](C)n1cc(C)c2c(C(=O)NCc3c(C)cc(C)[nH]c3=O)cc(-c3ccc(N4CCNCC4)nc3)cc21
active: Potency [1] 1.66 µM | Potency [2] 23.5 µM | Potency [3] 30.6 µM | Potency [5] 24.3 µM | Potency [6] 4.69 µM | Potency [10] 23.5 µM | Potency [9] 18.7 µM
inactive: Potency [7]

Cc1ccccc1C(C(=O)NC1CCCCC1)N(C(=O)CNc1ccc(C#N)cc1)c1cccc(F)c1 (stereo not drawn)
inactive: Potency [1] | Potency [2] | Potency [3] | Potency [4] | Potency [6] | Potency [7] | Potency [8] | Potency [9]

CCc1cccc(CC)c1NC(=O)N1Cc2[nH]nc(NC(=O)c3ccc(N4CCN(C)CC4)cc3)c2C1
active: Potency [2] 0.296 µM | Potency [4] 8.33 µM | Potency [10] 14.8 µM
inactive: Potency [1] | Potency [3] | Potency [8]

CN(C)CCOc1cc(-c2cn[nH]c2)ccc1NC(=O)C1COc2ccccc2O1 (stereo not drawn)
inactive: Potency [2] | Potency [3] | Potency [4] | Potency [6] | Potency [7] | Potency [8]
active: Potency [1] 9.35 µM
